Compounds with a hit are over-represented: about 2.3% of the library has one in this group of screens.
TDP43 rescue – qHTS of TDP-43 Inhibitors | TDP-43 expressing yeast growth rescue, BacTiter-Glo, 24 h | Potency, µM (top dose mostly 46.1 µM), usual class: activators | 1.8% of 410,000 active | AID 652104, 2013; further: nearly all actives have a fitted effect of over 50% in size
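Luminescence from BacTiter-Glo reports growth of TDP-43-expressing yeast after 24 hr at 30 deg C with compound. Cells were raffinose-pregrown to mid-log, then seeded in galactose medium at OD600=0.02.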
aSyn yeast inh – qHTS of alpha-syn Inhibitors. Yeast expressing alpha-synuclein, growth rescue, BacTiter-Glo, 24 h. Potency, µM (doses to about 46.1 µM), usual class: activators. 0.14% of 370,000 active; further: nearly all actives have a fitted effect of over 65% in size
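Readout is rescue of growth in alpha-synuclein-expressing yeast, so inhibitors of toxicity appear as activators. Growth after 24 hr at 30 deg C in galactose medium is quantified by luminescence.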
FUS yeast rescue – qHTS for Suppressors of FUS Proteinopathy: Primary screen using FUS-linked yeast assay; S. cerevisiae FUS-expressing, growth rescue, OD600, 24 h; Potency, µM (doses to about 76.6 µM), most hits filed as activators; 0.24% of 390,000 active; AID 1347120, 2019; further: nearly all actives have a fitted effect of over 55% in size
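S. cerevisiae expressing FUS from galactose induction served as the toxicity model. Growth after 24hr at 30C, read as absorbance at 600 nm, indicates suppression of toxicity; compounds dosed at several concentrations.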
Akt phos inh – HTS Assay for Inhibitors of Akt Phophorylation: Primary Screen; Neuro2A IGF-stimulated pAkt S473 HTRF, 20 min; hits give low values; activity change, % for hits at 50 µM; 0.32% of 360,000 active; AID 651550, 2012; in the data active means activity change below about -80%; inconclusive means mostly about -51% to -80%
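Single-point screen (50 µM final compound) in Neuro2A cells stimulated 20 min with 6 nM IGF at 37 deg C. After lysis, Ser473-phosphorylated Akt read by HTRF (ex 330 nm, em 615/665 nm) as the 665/615 ratio.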
Abeta rescue – qHTS for compounds that reverse cellular toxicity of Amyloid beta (A-beta) peptide in yeast: Primary Screen. yeast expressing A-beta42, growth rescue, OD600, 48 h; response scale: 0% DMSO, 100% iron-clioquinol control. Potency, µM (series often up to 46.1 µM), actives largely listed as activators. 0.063% of 410,000 active; further: nearly all actives have a fitted effect of over 55% in size
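Yeast A-beta toxicity model in growth medium with pinned compounds, 48 h at 30 C; growth read as absorbance at 600 nm. Normalized to FeCl3/clioquinol equimolar mix (positive) and DMSO (negative).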
Large screens that a line does not name were inactive. Unless noted, the call rests on the fitted dose curve; in most records, active means well fitted curve in the direction sought with a large enough effect; inconclusive means small, poorly fitted or top-dose-only effect, or another doubt; inactive means no such curve, though single readings can be large; an effect the other way counts as inactive or inconclusive.

Cc1ccc(-n2ncc3c(NCCCN4CCOCC4)ncnc32)cc1C	none (no result: aSyn yeast inh, Akt phos inh)
CCN(CC)C(=O)CC[C@H]1CC[C@]2(CCCN(C(=O)C3CCCC3)C2)O1	none (no result: TDP43 rescue, aSyn yeast inh, Akt phos inh, Abeta rescue)
CC(C)Oc1ccc(C2CC(=O)N(c3cccc(Br)c3)C2=O)cc1 (centres undefined)	TDP43 rescue 20µM
CCOC(=O)CCS(=O)(=O)c1nc(-c2ccccc2)cc(C(F)(F)F)n1	TDP43 rescue 15.8µM (no result: FUS yeast rescue)
CCN(CC)c1ccc(/C=C/c2sc3ccccc3[n+]2CCCCI)cc1	none (no result: TDP43 rescue, FUS yeast rescue, Akt phos inh, Abeta rescue)
CCN1CCCC1CN(Cc1cc2ccc(C)c(C)c2[nH]c1=O)C(=O)Nc1ccccc1OC (centres undefined)	FUS yeast rescue 10µM
Cc1cc(Nc2ccc(Br)cc2)n2nc(-c3ccccc3C)nc2n1	TDP43 rescue 14µM (no result: aSyn yeast inh, Akt phos inh)
O=C(CSc1nnnn1C1CCCCC1)Nc1ccc(F)cc1	none
CCC(=O)Nc1cc(SCCO)cc([N+](=O)[O-])c1	Akt phos inh -87.6%
O=C(NC1CCSc2ccccc21)c1ccc([N+](=O)[O-])cc1 (centres undefined)	TDP43 rescue inconclusive, Abeta rescue inconclusive
Cc1c(C(=O)NCc2cccc([N+](=O)[O-])c2)sc(=O)n1Cc1ccc(F)cc1	none
CC1=C(C(=O)Nc2ccc(C)cc2Cl)C2(CCCCC2)OC1=O	TDP43 rescue 11.2µM (no result: aSyn yeast inh, Akt phos inh)
Cc1nc(Nc2cccc(Cl)c2)c2oc3ccccc3c2n1	TDP43 rescue 16µM
Cc1nc2ccccc2c2nc3ccccc3n12	TDP43 rescue 13µM, aSyn yeast inh inconclusive
COc1ccc(N2CCN(C(=O)CN3C(=O)CSc4c3c(C)nn4-c3ccccc3)CC2)cc1	none (no result: aSyn yeast inh, Akt phos inh)
COc1cccc(CC(=O)Nc2ccc3nc(Nc4cccc(C(F)(F)F)c4)cc(C)c3c2)c1	none (no result: aSyn yeast inh, Akt phos inh)
CCOc1ccccc1NC(=O)c1ccccc1-c1ccccc1	none
Cc1cccc(N2CCN(C(=O)CS(=O)(=O)Cc3nc(-c4ccccc4F)oc3C)CC2C)c1 (centres undefined)	FUS yeast rescue 32µM
CC(C)c1ccc(NC(=O)COC(=O)[C@@H]2CCCN2C(=O)c2cccs2)cc1	TDP43 rescue 35µM, FUS yeast rescue inconclusive
CC(C)Cn1c(=O)c2sccc2n2c(CCCC(=O)Nc3ccc(Cl)cc3)nnc12	none (no result: aSyn yeast inh, Akt phos inh)
CC(=O)c1ccc(NC(=O)NCCc2c[nH]c3ccccc23)cc1	none (no result: aSyn yeast inh, Akt phos inh)
Cc1cc(C)c(C#N)c(SCC(=O)c2cccs2)n1	TDP43 rescue 2.8µM
N/C(=N\OC(=O)c1cccs1)c1ccc(Cl)cc1	none
COCCNC(=O)c1ccc2c(c1)N(Cc1c(F)cccc1Cl)C(=O)c1ccccc1S2	FUS yeast rescue inconclusive (no result: aSyn yeast inh, Akt phos inh)
CSc1sc(C)cc1C=O	none
CC[C@]12c3[nH]c4cc(-c5ccco5)ccc4c3CCN1C(=O)[C@@H](CC(=O)NCc1ccc(OC)c(OC)c1)C[C@@H]2C(=O)N1CCN(C(=O)c2ccco2)CC1	FUS yeast rescue 35µM
O=C(Cn1c(=O)c2cccn2c2cccnc21)NCc1cccc(F)c1	none (no result: aSyn yeast inh, Akt phos inh)
CCCc1nc(SCC(=O)N2CCCc3ccccc32)c2c(=O)n(C)c(=O)n(C)c2n1	TDP43 rescue 35µM
COC(=O)NNC(=O)c1ccc(C)c(Br)c1	TDP43 rescue 20µM, Abeta rescue inconclusive (no result: FUS yeast rescue)
C[C@H]1CN([C@@H](C)CO)S(=O)(=O)c2ccc(/C=C/c3ccccc3)cc2O[C@H]1CN(C)C(=O)NC1CCCCC1	FUS yeast rescue 11.2µM
Nc1nnnn1/N=C/c1ccco1	Akt phos inh -130.3%
COc1ccccc1CNS(=O)(=O)c1c(C(=O)N2CCC(C)CC2)c(C)n(C)c1C	none (no result: aSyn yeast inh, Akt phos inh)
Fc1ccc(-c2nc3ccccc3c3nc4ccccc4n23)cc1	none
CCn1ccc2cc(S(=O)(=O)N3CCC(C(=O)NCc4cccc(Cl)c4)CC3)ccc21	FUS yeast rescue inconclusive (no result: aSyn yeast inh, Akt phos inh)
NC(=O)c1nn2c(C(F)(F)F)cc(-c3ccc(Br)cc3)nc2c1Cl	none (no result: aSyn yeast inh, Akt phos inh)
COc1ccc(NC(=O)c2cc(-c3ccc(OC)c(OC)c3)on2)cc1OC	Akt phos inh -88.2%
COc1cc(NC(=O)CSc2nc3nc(C)c(Cc4ccccc4)c(C)n3n2)cc(OC)c1OC	none (no result: aSyn yeast inh, Akt phos inh)
Fc1ccc(C2=CC(c3ccc(F)cc3)n3c(nc4ccccc43)N2)cc1 (centres undefined)	TDP43 rescue 22µM (no result: aSyn yeast inh, Akt phos inh)
COc1ccc(C(C#N)c2ccc(Cl)nn2)cc1 (centres undefined)	none
CC(CCl)n1c(=O)c2ccccc2n1C(=O)c1ccccc1 (centres undefined)	TDP43 rescue 11µM
Cc1ccc(-c2nc(CCNC(=O)C(=O)Nc3ccc(C)c(C)c3)cs2)cc1	none (no result: aSyn yeast inh, Akt phos inh)
Cc1cccc(NC(=O)CSc2cccc3cccnc23)c1	TDP43 rescue inconclusive, aSyn yeast inh inconclusive
Cc1ccccc1CSCCNC(=O)CCSc1ccccc1	TDP43 rescue 16µM, Abeta rescue inconclusive
COc1ccc(OC)c(-c2csc(NC(=O)Cn3[nH]c(=O)c4ccccc4c3=O)n2)c1	FUS yeast rescue 40µM
Cc1ccc(C)c(C(=O)CC2(O)C(=O)Nc3ccccc32)c1 (centres undefined)	none
Cc1ccc(C)n1NC(=O)c1ccccc1	FUS yeast rescue 20µM
Cc1csc(NC(=O)c2ccc(C)c([N+](=O)[O-])c2)n1	TDP43 rescue 20µM (no result: FUS yeast rescue)
CCn1c(SCc2ccc(F)cc2)nnc1C1CCN(S(=O)(=O)c2ccc(OC)cc2)CC1	none
O=C(O)c1ccccc1NS(=O)(=O)c1cccc(C(F)(F)F)c1	none
CCOC(=O)c1ccc(C(=O)OCC)c(NC(=S)Nc2ccc([N+](=O)[O-])cc2OC)c1	TDP43 rescue 17.8µM
COC(=O)c1ccccc1NC(=S)NC(=O)c1ccccc1	TDP43 rescue inconclusive
CCc1ccccc1NC(=O)N1CCc2cc(OC)c(OC)cc2C1CC(=O)OC (centres undefined)	none (no result: aSyn yeast inh, Akt phos inh)
Oc1ccc(Br)cc1-c1nc2cnccn2c1NC1CCCC1	TDP43 rescue 22µM
O=C(NCCc1ccc(Cl)cc1)c1cnc2n(c1=O)CCS2	TDP43 rescue 35.5µM
N/C(=N\OC(=O)c1ccc([N+](=O)[O-])cc1)c1ccc(Br)cc1	none
C=CCn1c(SCC(=O)Nc2sccc2C(N)=O)nc2sc(CC)cc2c1=O	Akt phos inh -111%
CC(=O)N1N=C(c2cccs2)CC1c1ccc(Br)cc1 (centres undefined)	TDP43 rescue 25µM
COc1ccc(-n2cnc3scc(-c4ccccc4)c3c2=O)cc1	TDP43 rescue 11µM
CCOC(=O)CSc1nnc2n(-c3ccccc3)c(=O)c3c4c(sc3n12)CC(C(C)(C)C)CC4 (centres undefined)	TDP43 rescue 35µM, FUS yeast rescue inconclusive (no result: aSyn yeast inh, Akt phos inh)
COc1ccc(NC(=O)C2CCCN(S(=O)(=O)c3cccs3)C2)cc1 (centres undefined)	none (no result: aSyn yeast inh, Akt phos inh)
